Source: article PMC7826789 (International Journal of Molecular Sciences, 2021)

System: NEK1
Conditions: Compound Concentration (nM):1000
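Note: KINOMEscan scanMAX binding as percent activity remaining versus control; lower means stronger binding.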

SMILES | Percent Control [%]
COC(=O)Nc1nc2ccc(Oc3ccc(NC(=O)Nc4cc(C(F)(F)F)ccc4F)cc3)cc2s1.Cl [GW693917A] | 94
COc1ccc2cc(-c3c(-c4ccncc4)nc(-c4ccc(S(C)(=O)=O)cc4C)n3C)ccc2c1 [SB-633825] | 100
COc1cc(C=NNc2ncnc3c2cnn3-c2ccccc2)ccc1O [GW513184X] | 100
COc1cccc(-n2ncc3c(N/N=C/c4ccncc4)ncnc32)c1 [GW784752X] | 84
COc1cc(N2CCN(C(C)C)CC2)ccc1Nc1nc(Nc2ccc(F)cc2C(=O)NC[C@@H](O)CO)c2cc[nH]c2n1 [GSK1392956A] | 82
CC(C)COC(=O)c1ccc2c(c1)/C(=C/Nc1ccc(S(N)(=O)=O)cc1)C(=O)N2 [GW416981X] | 94
CC1=C(C(=O)Nc2ccc3[nH]ncc3c2)C(c2ccc3ccccc3c2)CC(=O)N1 (stereo not shown) [GSK270822A] | 87
NS(=O)(=O)c1ccc(Nc2ncc(-c3ccccc3)o2)cc1 [GW572399X] | 84
CC1=C(C(=O)Nc2ccc3[nH]ncc3c2)C(c2ccc(Cl)c(Cl)c2)CC(=O)N1 (stereo not shown) [GSK299115A] | 84
NS(=O)(=O)c1ccc(N/N=C2\C(=O)Nc3ccc(C(=O)NCc4ccncc4)cc32)cc1 [GW300657X] | 80
CCc1ccc(Oc2nccc(-c3c(-c4ccc(F)cc4)ncn3C3CCNCC3)n2)cc1 [SB-242719] | 100
Cl.O=C(Nc1ccc(Oc2ccc3[nH]c(NC(=O)c4ccccc4)nc3c2)cc1)Nc1cc(C(F)(F)F)ccc1F [GW709042A] | 89
COc1cccc(-c2c[nH]c3c(N/N=C/c4ccncc4)ncnc23)c1 [GW814408X] | 95
CCS(=O)(=O)c1ccc(OC)c(Nc2ncc(-c3cccc(F)c3)o2)c1 [GW621970X] | 84
Cc1cc(O)cc(C)c1/C=C/c1cncc(C(N)=O)c1 [GW435821X] | 100
Cl.O=C(Nc1ccc(Oc2ccc3[nH]c(NC(=O)c4ccco4)nc3c2)cc1)Nc1cc(C(F)(F)F)ccc1F [GW683134A] | 80
O=C(Nc1n[nH]c2nc(-c3ccc(O)cc3)c(Br)cc12)C1CC1 [SB-725317] | 99
COc1cc2ncn(-c3cc(O[C@H](C)c4ccccc4Cl)c(C(N)=O)s3)c2cc1OC [GSK237701A] | 51
COc1ccc(COc2ccc(Cc3cnc(N)nc3N)cc2OC)cc1 [GW632580X] | 100
O=C1Nc2ccc(C(=O)c3ccco3)cc2C1=Cc1cc(Cl)c(O)c(Cl)c1 [GW406108X] | 78
Cl.O=C(O[C@H]1CN[C@H](C#Cc2cc3ncnc(Nc4ccc5c(cnn5Cc5ccccc5)c4)c3s2)C1)N1CCOCC1 [GSK200398A] | 68
COc1cc(C)c(N(C)C(=O)CN(C)C)cc1Nc1nc(Nc2cccc(F)c2C(N)=O)c2cc[nH]c2n1 [GSK2219385] | 100
Nc1ncnc2occ(-c3ccc(NC(=O)Nc4cc(C(F)(F)F)ccc4F)cc3)c12 [GW770249X] | 89
COc1cc(/C=N/Nc2ncnc3[nH]ncc23)ccc1O [GW578748X] | 70
C[C@@H](Oc1cc(-n2cnc3ccc(OC4CCN(C)CC4)cc32)sc1C(N)=O)c1ccccc1Cl [GSK579289A] | 60
COc1ccc2c(-c3ccnc(Nc4cccc(OC(F)(F)F)c4)n3)cnn2n1 [GW810372X] | 85
CN(C)c1cc2c(Nc3ccc4c(cnn4Cc4ccccc4)c3)ncnc2cn1 [GW282974X] | 79

System: NEK2
Conditions: Compound Concentration (nM):1000

SMILES | Percent Control [%]
CCn1c(-c2nonc2N)nc2c(C#CC(C)(C)O)nc(OCCNC)cc21.Cl [GSK949675] | 100
Cl.O=S1CCN(Cc2ccc(-c3ccc4ncnc(Nc5ccc(OCc6ccccc6)c(F)c5)c4c3)o2)CC1 [GW576924A] | 100
CCS(=O)(=O)c1ccc(OC)c(Nc2ncc(-c3cccc(OC)c3)o2)c1 [GW580509X] | 100
Cl.c1ccc(Cc2nc3ccc(Nc4ncnc5ccccc45)cc3[nH]2)cc1 [GR269666A] | 100
NS(=O)(=O)c1ccc(N/N=C2\C(=O)Nc3ccc(C(=O)NCCc4c[nH]cn4)cc32)cc1 [GW300660X] | 100
C/C(Nc1ccc(S(N)(=O)=O)cc1)=C1/C(=O)Nc2ccccc21 [GW335962X] | 100
COc1ccccc1-c1cc(/C=C2\C(=O)Nc3ncc(Br)cc32)cc(Br)c1O [GW442130X] | 100
NS(=O)(=O)c1ccc(N/N=C2\C(=O)Nc3ccc(-c4cnco4)cc32)cc1 [GW276655] | 100
CN(C)CCNC(=O)Nc1ccc(N(C)c2ccnc(Nc3ccc(CS(C)(=O)=O)cc3)n2)cc1.Cl [GW830900A] | 90
COc1ccc2[nH]c3c4[nH]c5ccc(OC)cc5c4c4c(c3c2c1)C(=O)NC4=O [GW296115X] | 78
COc1cc2ncnc(Nc3ccc4c(cnn4Cc4ccccc4)c3)c2cc1OC.Cl [GW282449A] | 100
NS(=O)(=O)c1ccc(N/N=C2\C(=O)Nc3ccc(Cl)cc32)cc1 [GW280670X] | 100
CN1CCN(C(=O)c2ccc(NC(=O)Nc3ccc(N(C)c4ccnc(Nc5ccc(CS(C)(=O)=O)cc5)n4)cc3)cc2)CC1.Cl [GW830263A] | 89
COC(=O)Nc1nc2ccc(Oc3ccc(NC(=O)Nc4cc(C(F)(F)F)ccc4F)cc3)cc2s1.Cl [GW693917A] | 82
COc1ccc2cc(-c3c(-c4ccncc4)nc(-c4ccc(S(C)(=O)=O)cc4C)n3C)ccc2c1 [SB-633825] | 93
COc1cc(C=NNc2ncnc3c2cnn3-c2ccccc2)ccc1O [GW513184X] | 100
COc1cccc(-n2ncc3c(N/N=C/c4ccncc4)ncnc32)c1 [GW784752X] | 100
COc1cc(N2CCN(C(C)C)CC2)ccc1Nc1nc(Nc2ccc(F)cc2C(=O)NC[C@@H](O)CO)c2cc[nH]c2n1 [GSK1392956A] | 99
CC(C)COC(=O)c1ccc2c(c1)/C(=C/Nc1ccc(S(N)(=O)=O)cc1)C(=O)N2 [GW416981X] | 100
CC1=C(C(=O)Nc2ccc3[nH]ncc3c2)C(c2ccc3ccccc3c2)CC(=O)N1 (stereo not shown) [GSK270822A] | 85

SMILES | Percent Control [%]
NS(=O)(=O)c1ccc(Nc2ncc(-c3ccccc3)o2)cc1 [GW572399X] | 100
CC1=C(C(=O)Nc2ccc3[nH]ncc3c2)C(c2ccc(Cl)c(Cl)c2)CC(=O)N1 (stereo not shown) [GSK299115A] | 97
NS(=O)(=O)c1ccc(N/N=C2\C(=O)Nc3ccc(C(=O)NCc4ccncc4)cc32)cc1 [GW300657X] | 79
CCc1ccc(Oc2nccc(-c3c(-c4ccc(F)cc4)ncn3C3CCNCC3)n2)cc1 [SB-242719] | 96
Cl.O=C(Nc1ccc(Oc2ccc3[nH]c(NC(=O)c4ccccc4)nc3c2)cc1)Nc1cc(C(F)(F)F)ccc1F [GW709042A] | 100
COc1cccc(-c2c[nH]c3c(N/N=C/c4ccncc4)ncnc23)c1 [GW814408X] | 100
CCS(=O)(=O)c1ccc(OC)c(Nc2ncc(-c3cccc(F)c3)o2)c1 [GW621970X] | 100
Cc1cc(O)cc(C)c1/C=C/c1cncc(C(N)=O)c1 [GW435821X] | 100
Cl.O=C(Nc1ccc(Oc2ccc3[nH]c(NC(=O)c4ccco4)nc3c2)cc1)Nc1cc(C(F)(F)F)ccc1F [GW683134A] | 100
O=C(Nc1n[nH]c2nc(-c3ccc(O)cc3)c(Br)cc12)C1CC1 [SB-725317] | 100
COc1cc2ncn(-c3cc(O[C@H](C)c4ccccc4Cl)c(C(N)=O)s3)c2cc1OC [GSK237701A] | 3.7
COc1ccc(COc2ccc(Cc3cnc(N)nc3N)cc2OC)cc1 [GW632580X] | 84
O=C1Nc2ccc(C(=O)c3ccco3)cc2C1=Cc1cc(Cl)c(O)c(Cl)c1 [GW406108X] | 83
Cl.O=C(O[C@H]1CN[C@H](C#Cc2cc3ncnc(Nc4ccc5c(cnn5Cc5ccccc5)c4)c3s2)C1)N1CCOCC1 [GSK200398A] | 72
COc1cc(C)c(N(C)C(=O)CN(C)C)cc1Nc1nc(Nc2cccc(F)c2C(N)=O)c2cc[nH]c2n1 [GSK2219385] | 72
Nc1ncnc2occ(-c3ccc(NC(=O)Nc4cc(C(F)(F)F)ccc4F)cc3)c12 [GW770249X] | 77
COc1cc(/C=N/Nc2ncnc3[nH]ncc23)ccc1O [GW578748X] | 100
C[C@@H](Oc1cc(-n2cnc3ccc(OC4CCN(C)CC4)cc32)sc1C(N)=O)c1ccccc1Cl [GSK579289A] | 9.5
COc1ccc2c(-c3ccnc(Nc4cccc(OC(F)(F)F)c4)n3)cnn2n1 [GW810372X] | 100
CN(C)c1cc2c(Nc3ccc4c(cnn4Cc4ccccc4)c3)ncnc2cn1 [GW282974X] | 66
